Assay outcomes deposited in PubChem BioAssay by Broad Institute.
DUX4 inh – DUX4-mediated transcription inhibition; activity change, negative = inhibition, % (test concentration not listed); actives 0.8% (n = 37,000); 293T-iDUX4 ZSCAN4-Gaussia luciferase reporter, 24 h; hits give low values; AID 1224904;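 active = mean inhibition of at least 10% in the main channel, exceeding the control channel by a set limit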;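 note: 0% = median of neutral control wells and -100% = median of positive control wells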
* = called active by the depositor. The full list was thinned out, with hits kept by preference.

`C[C@@H](O)C#Cc1ccc([C@H]2[C@@H](CO)N3CCCCN(C(=O)c4ccc5c(c4)OCO5)C[C@@H]23)cc1` gave DUX4 inh 22.
`C[C@H](CO)N1C[C@H](C)[C@@H](CN(C)C(=O)C2CCCCC2)Oc2ncc(-c3cccnc3)cc2C1=O` gave DUX4 inh -2.
c1cc(-c2ccc(C3[C@@H]4CN(Cc5nccs5)C[C@H]3N4)cc2)ccn1 (some centres not stated) was read as DUX4 inh -1.
Cc1cccc(S(=O)(=O)N(C)C[C@H]2OCc3ccccc3-c3c(n(C)c4ccccc34)C(=O)N([C@H](C)CO)C[C@H]2C)c1 was read as DUX4 inh -29*.
Screening O=C(C[C@@H]1CC[C@H]2[C@@H](COC[C@H](O)CN2C(=O)c2ccccn2)O1)NC1CCC1 returned DUX4 inh 7.
`COc1ccc(C#Cc2ccc([C@@H]3[C@@H](CO)N4CCCCN(S(=O)(=O)c5ccccc5)C[C@H]34)cc2)cc1` gave DUX4 inh -5.
For C[C@@H]1CN([C@H](C)CO)C(=O)c2c(c3ccccc3n2C)-c2ccccc2CO[C@H]1CN(C)Cc1ccc(C(=O)O)cc1 the results were DUX4 inh 6.
Screening CC(C)[C@@H]1CC=CC[C@@H](C)Oc2ccccc2C(=O)N(C)[C@H](C)C(=O)N1 (mixture of isomers) returned DUX4 inh -3.
`CCC(=O)N1CC2(C1)CN(Cc1ccc(OC)cc1)[C@@H](CO)c1[nH]c3cc(OC)ccc3c12` gave DUX4 inh 8.
For C/C=C/c1ccc([C@@H]2[C@@H](CO)N3CCCCN(C(=O)Nc4cc(F)ccc4F)C[C@@H]23)cc1 the results were DUX4 inh -13*.
C[C@H](NC(=O)[C@@H]1N[C@@H]2c3ccc(-c4cccnc4)c(=O)n3C[C@@H]2[C@H]1CO)c1ccccc1 was read as DUX4 inh -1.
Screening COc1ccc2c3c([nH]c2c1)[C@@H](CO)N(C(C)=O)CC31CCN(S(=O)(=O)c2cccs2)CC1 returned DUX4 inh 6.
For Cc1cccc(-c2ccc([C@H]3[C@@H](CO)N4CCCCN(Cc5ccncc5)C[C@H]34)cc2)c1 the results were DUX4 inh -7.
Screening O=C(C[C@@H]1C[C@H]2c3cc(NC(=O)Cc4ccncc4)ccc3O[C@H]2[C@@H](CO)O1)NCc1cccc(F)c1 returned DUX4 inh 4.
COCC(=O)Nc1ccc2c(c1)[C@H]1C[C@@H](CC(=O)NCc3ccccc3F)O[C@@H](CO)[C@H]1O2 was read as DUX4 inh 1.
CCNC(=O)[C@@H]1[C@@H](CO)[C@@H]2Cn3c(ccc(-c4ccccc4)c3=O)[C@H]1N2Cc1ccccc1 was read as DUX4 inh 2.
COc1ccc2c3c(n(C)c2c1)[C@@H](CO)N(C)CC31CN(C(=O)Nc2cccc(F)c2)C1 was read as DUX4 inh 10.
`O=C(NC1CCCC1)N1CCCCN2[C@H](C1)[C@H](c1ccc(-c3ccccc3)cc1)[C@@H]2CO` gave DUX4 inh 1.
Screening CN(C)C(=O)c1ccc(-c2ccc([C@H]3[C@@H](CO)N4CCCCN(CCC(F)(F)F)C[C@@H]34)cc2)cc1 returned DUX4 inh 6.
Screening CO[C@@H](CN(C)Cc1cc(F)ccc1F)[C@H](C)CN(C(=O)Nc1ccc(F)cc1)[C@H](C)CO returned DUX4 inh -3.
Screening CCC(=O)N1CC(=O)N2[C@H](CO)[C@H](c3ccc(-c4ccncc4)cc3)[C@@H]2C1 returned DUX4 inh 12.
For COc1cccc(S(=O)(=O)N2CCCCN3[C@H](CO)[C@@H](c4ccc(-c5cccnc5)cc4)[C@H]3C2)c1 the results were DUX4 inh -8.
Screening O=C(NC1CCCCC1)N1CC2(C1)[C@H](c1ccccc1)[C@H](CO)N2CC1CCCC1 returned DUX4 inh -26*.
CN(C)C(=O)c1ccc(-c2ccc(C3[C@@H]4CN(C(=O)Cc5ccncc5)C[C@H]3N4)cc2)cc1 (some centres not stated) was read as DUX4 inh 16.
`CO[C@H]1CN(C)C(=O)c2cc(NS(=O)(=O)c3ccc(Cl)cc3)ccc2OC[C@H](C)N(C(=O)NC(C)C)C[C@@H]1C` gave DUX4 inh -2.
O=C(c1ccncc1)N1C[C@@H]2[C@H](c3ccccc31)[C@@H](CO)N2C(=O)c1ccncc1 was read as DUX4 inh 5.
CN(C)CC(=O)Nc1ccc2c(c1)[C@H]1C[C@H](CC(=O)NCc3ccc(-c4ccccc4)cc3)O[C@@H](CO)[C@H]1O2 was read as DUX4 inh -9.
Screening Cc1ccccc1-c1ccc([C@@H]2[C@@H](CO)N3CCCCN(C(=O)Nc4cccc(F)c4)C[C@@H]23)cc1 returned DUX4 inh -27*.
For OC[C@@H]1[C@H](c2ccc(C#Cc3ccccc3F)cc2)[C@H]2CN(CC3CCOCC3)CCCCN12 the results were DUX4 inh -21*.
`OC[C@@H]1[C@@H](c2ccc(-c3cccc(F)c3)cc2)[C@@H]2CN(Cc3cncnc3)CCCCN12` gave DUX4 inh 27.
`C[C@H](NC(=O)C[C@H]1CC[C@H]2[C@@H](COC[C@@H](O)CN2C(=O)Nc2cccc(F)c2)O1)c1ccccc1` gave DUX4 inh 9.
